# High-throughput results as filed in PubChem.
# KB-V1 MDR tox – kills drug-selected multidrug resistant KB-V1 cells. KB-V1 MDR cells viability, CellTiter-Glo, 72 h. Potency, µM (doses to about 46.1 µM), actives largely listed as cytotoxic. 400,000 tested, 3.4% active. AID 1347076; also: % is scaled to controls: 0 for no effect and ±100 for the full control effect; nearly all actives have a fitted effect of over 60% in size
#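 Potencies derive from concentration-effect curves fitted to normalized luminescence (CellTiter-Glo) of KB-V1 cells treated for 72 h at 37 degrees C in phenol-red-free DMEM containing 10% FBS.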
# ATXN2 expr inh – reduces ATXN2 reporter expression in HEK-293 cells; Potency, µM (series often up to 57 µM), for the others: at the top dose activity change, negative = inhibition, hits mostly inhibitors; HEK-293 ATXN2-luciferase reporter, luminescence, 24 h; 360,000 tested, 0.72% active; also: % is scaled to controls: 0 for no effect and ±100 for the full control effect; nearly all actives have a fitted effect of over 55% in size
#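 qHTS (up to 57 uM final) was run with 24 h compound exposure of reporter cells at 37 °C. Each well was multiplexed: SteadyGlo luminescence measured ATXN2-luciferase expression after a fluorogenic Gly-Phe-AFC viability readout (25 uM final).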
# HT1080 IDH1KD tx – toxicity to HT-1080 IDH1 knockdown cells (counter line); 360,000 tested, 2% active; HT-1080 IDH1 knockdown viability, ATP luminescence, 48 h; AID 686971; Potency, µM (doses to about 46.1 µM), inactives show at the top dose activity, negative = toxicity, actives largely listed as cytotoxic;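 also: 0% = DMSO wells and -100% = cell-free medium wells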
#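 IDH1KD HT-1080 cells, 750/well, RPMI + 5% FBS; compound pinned after 2 h settling; 48 h, 37 °C; CellTiter-Glo luminescence; % activity normalised to DMSO and no-cell wells; curves fitted, classed by r2 and efficacy.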
# HT1080NT lethal – kills 2HG-producing HT-1080-NT fibrosarcoma cells; HT-1080-NT fibrosarcoma viability, CellTiter-Glo ATP luminescence, 48 h; Potency, µM (series often up to 46.1 µM), without a hit: top-dose activity, negative = less viability, most hits filed as cytotoxic; 360,000 tested, 1.6% active;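 also: NT is the 2HG producing partner of a matched IDH1 knockdown line; 0% = DMSO-treated cells and -100% = media-only wells without cells; nearly all actives have a fitted effect of over 55% in size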
#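 Viability of the 2HG-overproducing fibrosarcoma line after 48 hours of compound exposure at 37 degrees C was determined by luminescence with CellTiter-Glo, and concentration-effect curves were then fitted and categorized.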
# KB-3-1 tox – KB-3-1 parental cell cytotoxicity; 400,000 tested, 1.4% active; Potency, µM (highest dose often 46.1 µM), usual class: cytotoxic; AID 1347075; KB-3-1 viability, CellTiter-Glo ATP luminescence, 72 h; also: % is scaled to controls: 0 for no effect and ±100 for the full control effect; nearly all actives have a fitted effect of over 60% in size
#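 Parental KB-3-1 adenocarcinoma cells in phenol-red-free DMEM with 10% FBS were pin-treated with compounds at several concentrations, incubated 72 h at 37 °C, and viability read by CellTiter-Glo luminescence; concentration-effect curves were fitted after normalization.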
# S2 tox – reduces viability in counter-screen for ATXN expression inhibitors | S2 cells (HEK-293 line with an ATXN2-luciferase reporter) viability, CellTiter-Fluor protease fluorescence, 24 h | 400,000 tested, 0.49% active | Potency, µM (titrated, usually from 56.7 µM), most hits filed as cytotoxic; also: nearly all actives have a fitted effect of over 40% in size
# Active calls of the source: *; i = inactive; u = inconclusive; x = no result given; ! = a repeat was not active; [ ] = another dose, or the depositor's remark. Compounds with a hit are over-represented: about 6.2% of the library has one in this group of screens. Calls follow the shape of the dose curve; as a rule, active = well fitted curve in the direction sought with a large enough effect; inconclusive = small, poorly fitted or top-dose-only effect, or another doubt; inactive = no such curve, though single readings can be large; an effect the other way counts as inactive or inconclusive. Potency is read from the fitted curve at half-maximal effect.
SMILES,KB-V1 MDR tox,ATXN2 expr inh,HT1080 IDH1KD tx,HT1080NT lethal,KB-3-1 tox,S2 tox
O=[N+]([O-])c1ccccc1S(=O)(=O)NCCC1=CCCCC1,15µM*,-2%,7%,12%,i,i
NC(=O)c1ccsc1NC(=O)COc1ccccc1,13µM*,11%,u,-24%,i,i
Cn1c(=NC(=O)CN2C(=O)C3CC=CCC3C2=O)sc2ccccc21 (stereo not given),5.2µM*!,13%,14%,14%,i,u
S=C(Nc1ccc(Oc2ccc(NC(=S)NC3CCCCC3)cc2)cc1)NC1CCCCC1,16µM*,4%,-16%,6%,u,i
CCCCCNC(=O)C(c1ccc(OC)cc1)n1c(=O)c(-c2ccco2)nc2ccccc21 (stereo not given),18µM*,x,15µM*,26µM*,u,x
Cc1cc(C(=O)N/N=C/c2ccc(C)o2)c2ccccc2n1,u,-7%,u,3.3µM*,1.3µM*,u
COc1ccc(Nc2oc(COc3ccc(OC)cc3)nc2C#N)cc1,i,14µM*,-19%,-16%,i,i
COc1cc(Cl)c(C)cc1NC(=O)c1sc2nc3n(c(=O)c2c1C)CCCCC3,i,x,x,x,i,x
O=C(NCCN1CCCCC1)c1ccc(Cn2c(SCc3ccccc3)nc3cccnc32)cc1,i,4%,x,x,i,u
C=C(C)COc1ccc(-c2[nH]ncc2Oc2ccccc2OC)c(O)c1,i,-22%,-4%[9.24 µM],u,i,u
O=C(c1c(F)cccc1F)N1CCCC(c2nc(-c3ccc(Cl)cc3)no2)C1 (stereo not given),u,u,-19%,-25%,18µM*,i
CC(N)c1csc(Nc2nncc3ccccc23)n1 (stereo not given),i,u,18µM*,u,i,i
CCOC(=O)c1cnn(-c2nc(OC)cc(OC)n2)c1C(F)(F)F,u,2%,4%,3%,i,i
COc1ccccc1CN1CCC2(CCC(CNC(=O)c3ccccc3N(C)C)O2)CC1 (stereo not given),x,x,x,x,x,i
CN(CCO)C(=O)c1cn(C2CCCN(Cc3cc4ccccc4s3)C2)nn1 (stereo not given),x,x,x,x,x,i
Cc1ccc(C)c(CN2C(=O)c3ccccc3S(=O)c3ccc(C(=O)N4CCN(c5cccc(Cl)c5)CC4)cc32)c1 (stereo not given),i,-1%,x,x,i,i
COc1ccc(S(=O)(=O)Nc2cccc3ccc(O)cc23)cc1,u,u,5.2µM*,3.3µM*,15µM*,u
Cc1ccc(C2c3cccn3CCN2S(=O)(=O)c2ccc([N+](=O)[O-])cc2)cc1 (stereo not given),i,-14%,x,x,i,i
CCCCCc1cc(=O)oc2c(C(CCN3CCCCC3)c3ccc(OC)cc3)c(OC)cc(OC)c12 (stereo not given),u,u,-22%,u,u,32µM*
OC(c1ccc2c(c1)CN(Cc1ccc3nsnc3c1)CCO2)C1CCCCC1 (stereo not given),x,x,x,x,x,i
CC1(C)Nc2cccc3c(N=Nc4ccc(N=Nc5ccccc5)c5ccccc45)ccc(c23)N1,u,x,x,x,i,x
CC(C)c1ccccc1NC(=O)CN1C(=O)c2cccc3cccc1c23,i,-5%,x,x,i,x
CC(=O)NCCNc1nc(NC(C)C)nc2cc(-c3ccccc3)sc12,i,-21%,-25%,-22%,i,i
Cc1cc(C(=O)COc2cccc3cccnc23)c(C)n1C,16µM*,41%,-5%,-3%,i,i
O=C(C=Cc1ccc(/C=C/C(=O)Nc2ccc(C3=NCCN3)cc2)cc1)Nc1ccc(C2=NCCN2)cc1,x,2%,x,x,x,x
SMILES,KB-V1 MDR tox,ATXN2 expr inh,HT1080 IDH1KD tx,HT1080NT lethal,KB-3-1 tox,S2 tox
Cc1ccc2ccc(C(Nc3ccccc3)c3ccccc3)c(O)c2n1 (stereo not given),u,x,u,-8%,4.1µM*,x
Cc1cc(C)c2cc(C#N)c(NCCNC(=S)NCCCN3CCOCC3)nc2c1,i,u,0%,-1%,i,i
NC(N)=N/N=C/c1cccc([N+](=O)[O-])c1O,i,-30%,12%,12%,i,i
O=c1cc(-c2ccccc2)c2ccc(O)c(CN3CCCCC3)c2o1,13µM*,-6%,-7%,-8%,i,i
CCN1CCN(Cc2ccc(NC(=O)c3cc(NC(=O)c4cnnc5ccccc45)cc(OC)c3)cc2C(F)(F)F)CC1,i,u,u,u,u,u
Cc1ccc(CNC(=O)c2cc(C3CC3)nc3c2c(C)nn3-c2cccc(Cl)c2C)cc1,u,5%,x,x,i,i
CN(Cc1ccccc1)C(=O)C1CCC(CNS(=O)(=O)c2cccc3cccnc23)CC1 (stereo not given),9.2µM*,x,-5%,-2%,i,u
CC1CN(CCCCOc2ccc(Cl)c3ccccc23)CC(C)O1 (stereo not given),i,-33%,u,21µM*,i,i
Cc1ccc(NC(=O)COc2ccc(/C=C3/SC(=Nc4ccccc4)N(Cc4cccnc4)C3=O)cc2)cc1,16µM*,14µM*,7%,7%,u,u
O=C(NCc1ccccc1)C(c1cccs1)N(C(=O)c1csnn1)C1CC1 (stereo not given),18µM*,1%,15%,13%,i,i
COc1cccc(OCC(O)CNC(C)c2ccccc2)c1 (stereo not given),i,-16%,u,-21%,i,i
O=C(N/N=C/c1cc2c3c(c1O)CCCN3CCC2)c1ccccc1O,u,u,u,u,4.1µM*,x
CCC(=O)Nc1nnc(S(=O)(=O)N(C)Cc2ccc(Cl)cc2)s1,i,x,x,x,i,x
O=C(CSc1nc2ccccc2nc1Cc1ccccc1)N1CCc2ccccc21,i,1%,x,x,i,u
N#CC1=C(N)NC(SCC(=O)c2ccc(Cl)cc2)=C(C#N)C12CCCC2,i,-8%,u,u,i,i
CC(C)C(=O)Nc1cccc(-c2cnc3ccccc3n2)c1,13µM*,12%,-5%,13%,i,i
COc1cc(CNC2CCCC2)cc(Cl)c1OCc1ccccc1Cl,21µM*,u,u,u,u,u
OC[C@@H]1CN(Cc2ccc(-c3ccccc3)cc2)C[C@H](n2cnc3c(Nc4ccccc4)ncnc32)O1,21µM*,u,10µM*,u,13µM*,i
